Measurements reported in PubChem BioAssay.
Values without a mark were called inactive. For some of these results: Measured potencies and affinities stand elsewhere. Calls of active or inactive are those of the source. Unless noted, no rule for the calls is given here.

Key:
[1] = antimalarial activity against Dd2 strain (AID 2302;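 active = growth inhibition above 50% at the single 2 µM test dose, taken to imply half-maximal potency below 2 µM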;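 also: 0% = DMSO untreated growth and 100% = chloroquine plus artemisinin killed control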); conditions: P. falciparum Dd2 in RBCs, LDH growth readout, 72 h; at 2 µM; stronger effect = higher value
[2] = HepG2 cytotoxicity, primary screen, cytotoxicity control for P. falciparum antimalarial project, cell-based, ATP luminescence (AID 2303;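 active = inhibition above 50%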;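 also: 0% = DMSO wells and 100% = digitonin-killed cells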); conditions: HepG2 viability, 24-48 h, at 10 µM, stronger effect = higher value
[3] = target: L-lactate dehydrogenase (Plasmodium falciparum (isolate CDC / Honduras)) (UniProt Q27743); experiment: PfLDH activity inhibition – cell lysate, 3D7 strain, counter-screen for P. falciparum growth inhibition project (AID 2304);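 also: 0% = vehicle and 100% = reference inhibitor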; conditions: P. falciparum 3D7 crude extract, LDH APAD/NBT absorbance; at 2 µM; stronger effect = higher value
Chain of L-lactate dehydrogenase (Plasmodium falciparum (isolate CDC / Honduras)) (Q27743 whole entry, looked up): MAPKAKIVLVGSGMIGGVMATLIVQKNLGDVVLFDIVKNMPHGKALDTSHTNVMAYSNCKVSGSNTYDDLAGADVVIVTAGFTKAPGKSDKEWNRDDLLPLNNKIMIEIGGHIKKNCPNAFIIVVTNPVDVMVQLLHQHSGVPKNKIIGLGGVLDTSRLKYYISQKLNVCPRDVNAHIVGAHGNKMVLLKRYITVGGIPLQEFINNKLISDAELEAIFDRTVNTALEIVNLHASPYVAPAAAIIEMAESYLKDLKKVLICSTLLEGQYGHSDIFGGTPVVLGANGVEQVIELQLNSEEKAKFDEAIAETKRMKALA

[4] = inhibition of 3D7 malaria parasite growth – strain 3D7 (AID 2306);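 also: 0% = DMSO wells and 100% = chloroquine plus artemisinin control wells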; conditions: P. falciparum 3D7 erythrocytic growth, LDH absorbance, 72 h; at 2 µM; stronger effect = higher value
[5] = target: Calcium-dependent protein kinase 1 (Plasmodium falciparum (isolate 3D7)) (UniProt P62344); experiment: PfCDPK1 kinase inhibitors, biochemical, TCAMS library (AID 1159585; cut-off not given, nearly all actives have IC50 up to about 0.98 µM;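 also: inhibitors leave more ATP so luminescence rises with inhibition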); conditions: recombinant PfCDPK1, Kinase-Glo ATP depletion luminescence
Chain of Calcium-dependent protein kinase 1 (Plasmodium falciparum (isolate 3D7)) (P62344 whole entry, looked up): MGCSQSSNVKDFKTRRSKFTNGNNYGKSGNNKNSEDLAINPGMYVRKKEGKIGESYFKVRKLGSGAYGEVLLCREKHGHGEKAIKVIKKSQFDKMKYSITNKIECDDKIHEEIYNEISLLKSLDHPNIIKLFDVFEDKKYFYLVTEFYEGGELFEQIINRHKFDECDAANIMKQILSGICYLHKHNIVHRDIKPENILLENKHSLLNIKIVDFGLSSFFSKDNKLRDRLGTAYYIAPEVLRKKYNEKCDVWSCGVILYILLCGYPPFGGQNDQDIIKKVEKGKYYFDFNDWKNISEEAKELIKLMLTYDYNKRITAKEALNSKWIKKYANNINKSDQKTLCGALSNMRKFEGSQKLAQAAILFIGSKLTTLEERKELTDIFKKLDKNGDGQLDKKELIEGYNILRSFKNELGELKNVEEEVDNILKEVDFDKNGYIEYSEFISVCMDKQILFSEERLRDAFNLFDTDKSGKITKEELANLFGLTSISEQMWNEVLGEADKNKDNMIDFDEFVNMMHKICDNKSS

[6] = target: Plasmodium falciparum protein kinase 6 (PK6, PF3D7_1337100) (UniProt Q8IDW1); experiment: PfPK6 kinase inhibitors, biochemical, TCAMS library (AID 1159586); conditions: recombinant PfPK6, Kinase-Glo ATP depletion luminescence
Chain of Plasmodium falciparum protein kinase 6 (PK6, PF3D7_1337100) (Q8IDW1 1-305): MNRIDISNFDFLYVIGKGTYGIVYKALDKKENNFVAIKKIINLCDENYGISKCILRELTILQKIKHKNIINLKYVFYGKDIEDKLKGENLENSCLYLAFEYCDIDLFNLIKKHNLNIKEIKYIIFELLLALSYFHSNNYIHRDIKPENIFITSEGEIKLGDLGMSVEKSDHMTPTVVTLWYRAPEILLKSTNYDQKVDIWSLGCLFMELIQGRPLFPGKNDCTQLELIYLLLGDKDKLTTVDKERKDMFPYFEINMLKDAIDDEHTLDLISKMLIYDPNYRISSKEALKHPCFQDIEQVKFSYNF

[7] = target: Protein kinase 7 (PK7), Plasmodium falciparum 3D7 (PF3D7_0213400) (UniProt Q7YTF7); experiment: inhibition of Plasmodium PK7 catalytic activity – biochemical, TCAMS antimalarial set, Kinase-Glo luminescence (AID 1159587); conditions: recombinant PfPK7, Kinase-Glo ATP depletion luminescence
Chain of Protein kinase 7 (PK7), Plasmodium falciparum 3D7 (PF3D7_0213400) (Q7YTF7 1-343): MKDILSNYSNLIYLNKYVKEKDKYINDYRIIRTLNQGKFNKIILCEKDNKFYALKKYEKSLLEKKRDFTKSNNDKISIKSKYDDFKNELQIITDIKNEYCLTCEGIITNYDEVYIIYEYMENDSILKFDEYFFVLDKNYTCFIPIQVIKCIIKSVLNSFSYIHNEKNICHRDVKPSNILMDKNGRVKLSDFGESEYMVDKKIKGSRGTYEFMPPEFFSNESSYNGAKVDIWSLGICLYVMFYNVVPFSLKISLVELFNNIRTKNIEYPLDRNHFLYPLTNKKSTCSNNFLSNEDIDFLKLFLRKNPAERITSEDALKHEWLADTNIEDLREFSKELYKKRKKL

[8] = target: Calcium-dependent protein kinase 4 (Plasmodium falciparum (isolate 3D7)) (UniProt Q8IBS5); experiment: PfCDPK4 kinase inhibitors, biochemical, TCAMS library (AID 1159588; cut-off not given, nearly all actives have IC50 up to about 0.91 µM); conditions: recombinant PfCDPK4, Kinase-Glo ATP depletion luminescence
Chain of Calcium-dependent protein kinase 4 (Plasmodium falciparum (isolate 3D7)) (Q8IBS5 whole entry, looked up): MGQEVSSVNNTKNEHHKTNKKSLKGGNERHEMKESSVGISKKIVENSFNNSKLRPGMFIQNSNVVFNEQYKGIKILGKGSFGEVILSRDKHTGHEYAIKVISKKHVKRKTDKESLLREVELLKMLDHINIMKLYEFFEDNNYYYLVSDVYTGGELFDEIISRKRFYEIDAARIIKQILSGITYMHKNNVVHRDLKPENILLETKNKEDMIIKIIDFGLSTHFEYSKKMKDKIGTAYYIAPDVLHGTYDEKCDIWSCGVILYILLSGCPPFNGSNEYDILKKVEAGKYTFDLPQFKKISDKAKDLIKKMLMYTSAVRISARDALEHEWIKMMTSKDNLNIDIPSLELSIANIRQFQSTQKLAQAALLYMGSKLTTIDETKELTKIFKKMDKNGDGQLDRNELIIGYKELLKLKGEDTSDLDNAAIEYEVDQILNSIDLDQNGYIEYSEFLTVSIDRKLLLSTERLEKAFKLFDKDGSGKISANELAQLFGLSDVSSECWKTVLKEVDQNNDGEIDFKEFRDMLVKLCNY

Cc1ccccc1Nc1cc(Nc2ccccc2C)c2ccccc2n1
growth inhibition [1]: 93% (active)
inhibition [2]: 28%
inhibition [3]: -1%
growth inhibition [4]: 96% (active)
outcome [5]: inactive
outcome [6]: inactive
outcome [7]: inactive
outcome [8]: inactive

Cc1cc(NC(=O)c2coc3cc(F)c(N4C[C@@H](C)N(C)[C@@H](C)C4)cc23)ccc1-n1ccnc1
growth inhibition [1]: 42%
inhibition [2]: -9%
inhibition [3]: -3%
growth inhibition [4]: 96% (active)
outcome [5]: inactive
outcome [6]: inactive
outcome [7]: inactive
outcome [8]: inactive

CSc1sc(NC(=O)Nc2cccc(C(F)(F)F)c2)cc1C#N
growth inhibition [1]: 46%
inhibition [2]: 27%
inhibition [3]: -1%
growth inhibition [4]: 99% (active)
outcome [5]: inactive
outcome [6]: inactive
outcome [7]: inactive
outcome [8]: inactive

COCCNCc1ccc(-c2cccc(CN(C(=O)NCCc3ccccc3)C3CCN(Cc4ccccc4)CC3)c2)cc1
growth inhibition [1]: 90% (active)
inhibition [2]: 25%
inhibition [3]: -4%
growth inhibition [4]: 88% (active)
outcome [5]: inactive
outcome [6]: inactive
outcome [7]: inactive
outcome [8]: inactive

c1cc(CN2CCCCC2)cc(-c2csc(-c3nc4ccccc4[nH]3)c2)c1
growth inhibition [1]: 16%
inhibition [2]: 26%
inhibition [3]: 4%
growth inhibition [4]: 90% (active)
outcome [5]: inactive
outcome [6]: inactive
outcome [7]: inactive
outcome [8]: inactive

CC(CN(C)C)Oc1ccc2[nH]c(-c3cccc(OCc4ccccc4)c3)nc2c1C#N (stereo not given)
growth inhibition [1]: 94% (active)
inhibition [2]: 57% (active)
inhibition [3]: -2%
growth inhibition [4]: 101% (active)
outcome [5]: inactive
outcome [6]: inactive
outcome [7]: inactive
outcome [8]: inactive

CC(C)NCc1ccc(-c2cccc(-c3nc4ccc(F)cc4[nH]3)c2)cc1
growth inhibition [1]: 96% (active)
inhibition [2]: 14%
inhibition [3]: -4%
growth inhibition [4]: 101% (active)
outcome [5]: inactive
outcome [6]: inactive
outcome [7]: inactive
outcome [8]: inactive

O=C(Nc1ccc(-c2cccc(-c3nc4ccc(F)cc4[nH]3)c2)cc1)Nc1ccc(F)c(F)c1F
growth inhibition [1]: 98% (active)
inhibition [2]: 70% (active)
inhibition [3]: 3%
growth inhibition [4]: 100% (active)
outcome [5]: inactive
outcome [6]: inactive
outcome [7]: inactive
outcome [8]: inactive

O=C(Nc1ccc(Cl)cc1)c1ccc(CN2CCCN(Cc3cccc(F)c3)CC2)cc1
growth inhibition [1]: 8%
inhibition [2]: 59% (active)
inhibition [3]: 6%
growth inhibition [4]: 91% (active)
outcome [5]: inactive
outcome [6]: inactive
outcome [7]: inactive
outcome [8]: inactive

CCOc1c(Br)cc(C)cc1CNCCCNc1nc2ccccc2[nH]1
growth inhibition [1]: 5%
inhibition [2]: 24%
inhibition [3]: 6%
growth inhibition [4]: 93% (active)
outcome [5]: inactive
outcome [6]: inactive
outcome [7]: inactive
outcome [8]: inactive

Cc1ccc(Cc2cnc(NCCSCc3ccc(CN(C)C)s3)[nH]c2=O)cn1
growth inhibition [1]: -5%
inhibition [2]: 3%
inhibition [3]: 0%
growth inhibition [4]: 95% (active)
outcome [5]: inactive
outcome [6]: inactive
outcome [7]: inactive
outcome [8]: inactive

Cc1cc(-c2nc3ccc(C(=O)NCc4ccccc4)cc3n2C2CCN(C(=O)c3ccc(-c4ccccc4)cc3)CC2)ccn1
growth inhibition [1]: 97% (active)
inhibition [2]: 36%
inhibition [3]: 1%
growth inhibition [4]: 95% (active)
outcome [5]: inactive
outcome [6]: inactive
outcome [7]: inactive
outcome [8]: inactive

COc1ccc(CNc2nccc3ccc(-c4ccc5nccn5c4)cc23)cc1
growth inhibition [1]: 47%
inhibition [2]: 17%
inhibition [3]: -4%
growth inhibition [4]: 95% (active)
outcome [5]: inactive
outcome [6]: inactive
outcome [7]: inactive
outcome [8]: inactive

O=C(Nc1cccc(-c2cccc(-c3nc4ccc(F)cc4[nH]3)c2)c1)c1ccncc1
growth inhibition [1]: 24%
inhibition [2]: 28%
inhibition [3]: -3%
growth inhibition [4]: 92% (active)
outcome [5]: inactive
outcome [6]: inactive
outcome [7]: inactive
outcome [8]: inactive

COc1ccc(CNCc2cccc(-c3ccc(-c4nc5ccccc5[nH]4)s3)c2)cc1
growth inhibition [1]: 52% (active)
inhibition [2]: 14%
inhibition [3]: 0%
growth inhibition [4]: 90% (active)
outcome [5]: inactive
outcome [6]: inactive
outcome [7]: inactive
outcome [8]: inactive

O=C(NCCN1CCOCC1)c1csc(C2CCCN(C(=O)c3ccc(O)c(-c4cc(Cl)cc(Cl)c4)c3)C2)n1 (stereo not given)
growth inhibition [1]: 50% (active)
inhibition [2]: 12%
inhibition [3]: 6%
growth inhibition [4]: 97% (active)
outcome [5]: inactive
outcome [6]: inactive
outcome [7]: inactive
outcome [8]: inactive

CC(C)(C)Nc1nc(Nc2cccc([N+](=O)[O-])c2)nc(-n2ccnc2)n1
growth inhibition [1]: 41%
inhibition [2]: 10%
inhibition [3]: -9%
growth inhibition [4]: 98% (active)
outcome [5]: inactive
outcome [6]: inactive
outcome [7]: inactive
outcome [8]: inactive

COc1cc2[nH]c(-c3ccc(O)cc3)c(C)c(=O)c2c(OC)c1OC
growth inhibition [1]: 94% (active)
inhibition [2]: 1%
inhibition [3]: 0%
growth inhibition [4]: 100% (active)
outcome [5]: inactive
outcome [6]: inactive
outcome [7]: inactive
outcome [8]: inactive

COc1cccc(NC(=O)Nc2ccc(-c3oc(C(=O)NCC(c4ccccc4)N(C)C)cc3-c3ccncc3)cc2)c1 (stereo not given)
growth inhibition [1]: 99% (active)
inhibition [2]: 6%
inhibition [3]: 2%
growth inhibition [4]: 101% (active)
outcome [5]: inactive
outcome [6]: inactive
outcome [7]: inactive
outcome [8]: inactive

O=C(NCC1CC1)C1CCN(C(c2ccc(Cl)cc2)c2ccc(Cl)cc2)CC1
growth inhibition [1]: 95% (active)
inhibition [2]: 3%
inhibition [3]: 1%
growth inhibition [4]: 99% (active)
outcome [5]: inactive
outcome [6]: inactive
outcome [7]: inactive
outcome [8]: inactive
